Rab9 prom act: activators of Rab9 promoter | Huh7 Rab9 promoter-luciferase reporter, luminescence, 24 h | Potency, µM (top dose mostly 9.22 µM), inactives show at the top dose activation, negative = inhibition, hits mostly activators | 320,000 tested, 2.8% active | AID 485297; also: % of control where 0% means no effect; nearly all actives have a fitted effect of over 60% in size
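Rab9 promoter-driven luciferase in stably transfected Huh7 cells; 1500 cells/well rested 2 h, exposed to compound in DMSO for 24 h at 37 °C, 5% CO2. Luminescence read 10 min after adding luciferase reagent at ambient temperature.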
Luc counter: Kinase-Glo luciferase inhibition (counter-screen); Q27757; Kinase-Glo luciferase, ATP luminescence, 8 min; Potency, µM (titrated, usually from 38.3 µM), for the others: at the top dose activity change, negative = inhibition, usual class: inhibitors; 200,000 tested, 0.28% active; AID 1379; also: % is scaled to controls: 0 for no effect and ±100 for the full control effect; nearly all actives have a fitted effect of over 60% in size
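Compounds were added to a substrate mix at pH 7.2 (50 mM imidazole, 10 uM ATP, within the enzyme's linear range), followed by Kinase-Glo detection reagent; luminescence was measured after 8 minutes at ambient temperature.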
SMN2 splice enh: SMN2 splice variant enhancement; HEK293 SMN2-luciferase splicing reporter, luminescence, 30-36 h; 210,000 tested, 2.8% active; Potency, µM (titrated, usually from 46.1 µM), for inactives: at the top dose activity change, positive = activation, usual class: activators; AID 1458; also: % of control where 0% means no effect; nearly all actives have a fitted effect of over 55% in size
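HEK293 cells carry an SMN2 […]–luciferase reporter in which exon 7 inclusion puts luciferase in frame. Cells were plated 10-12 h before compound addition, then incubated 30-36 h at 37C. ONE-Glo luminescence was read; sodium butyrate at 4.5 mM final served as control.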
ELG1 genotoxic: induces genotoxicity in HEK293T cells with luciferase-tagged ELG1; 330,000 tested, 1.3% active; Potency, µM (highest dose often 46 µM), for inactives: at the top dose activity change, positive = activation, usual class: activators; HEK293T ELG1-luciferase reporter, luminescence, 16 h; also: % of control where 0% means no effect; nearly all actives have a fitted effect of over 60% in size
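Step 1: seed 2,000 HEK293T ELG1-luciferase cells per well. Step 2: add compound or DMSO, incubate 16 hr at 37 °C. Step 3: ONE-Glo, 30 min at room temperature, read luminescence.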
FLuc modulator: counter-screen for miR-21 project: firefly luciferase inhibitors or activators | P08659 | purified FLuc, Km substrates, luminescence inhibition | Potency, µM (doses to about 57.5 µM), inactives show at the highest dose activity change, negative = inhibition, usual class: inhibitors | 360,000 tested, 6.9% active;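 also: plate controls were vehicle for no effect and reference inhibitor for full effect; nearly all actives have a fitted effect of over 55% in size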
Target sequence (P08659 whole entry, looked up): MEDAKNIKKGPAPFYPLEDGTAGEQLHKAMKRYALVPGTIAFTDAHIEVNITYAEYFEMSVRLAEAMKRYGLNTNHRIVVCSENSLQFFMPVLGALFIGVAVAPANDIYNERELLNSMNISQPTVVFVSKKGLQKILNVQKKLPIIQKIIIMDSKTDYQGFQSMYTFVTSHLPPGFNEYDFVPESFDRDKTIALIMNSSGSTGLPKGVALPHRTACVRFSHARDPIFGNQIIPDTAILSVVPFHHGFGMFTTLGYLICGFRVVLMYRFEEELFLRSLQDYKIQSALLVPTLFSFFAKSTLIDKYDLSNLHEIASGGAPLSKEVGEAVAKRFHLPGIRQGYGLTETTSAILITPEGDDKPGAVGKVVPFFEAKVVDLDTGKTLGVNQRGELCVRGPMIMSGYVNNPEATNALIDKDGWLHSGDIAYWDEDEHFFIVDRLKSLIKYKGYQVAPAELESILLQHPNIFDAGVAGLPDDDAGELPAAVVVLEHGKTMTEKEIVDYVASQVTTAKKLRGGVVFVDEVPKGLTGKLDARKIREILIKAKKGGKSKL
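Biochemical qHTS of compounds, final roughly 60 µM downward over six points, against 10 nM purified firefly luciferase using Km concentrations of substrates (10 uM D-luciferin, 10 uM ATP) in Tris acetate pH 7.5 buffer; luminescence output.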
NPC1 prom act: NPC1 promoter activation | Huh7 NPC1 promoter luciferase reporter, 24 h | Potency, µM (highest dose often 9.22 µM), for inactives: at the top dose activation, usual class: activators | 320,000 tested, 2.4% active | AID 485313; also: % of control where 0% means no effect; nearly all actives have a fitted effect of over 60% in size
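Luciferase expression driven by the NPC1 promoter was measured in stably transfected Huh7 cells after a 24 h compound incubation, using a luciferase reagent and a luminescence read.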
Active calls of the source: *; ? = inconclusive; . = no result shown. Most compounds without a hit are left out; they make up all but 7.5% or so of the library. Calls follow the shape of the dose curve; as a rule, active = well fitted curve in the direction sought with a large enough effect; inconclusive = small, poorly fitted or top-dose-only effect, or another doubt; inactive = no such curve, though single readings can be large; an effect the other way counts as inactive or inconclusive. Potency is read from the fitted curve at half-maximal effect.

SMILES	Rab9 prom act	Luc counter	SMN2 splice enh	ELG1 genotoxic	FLuc modulator	NPC1 prom act
CC(=O)c1sc(NC(=O)c2ccccc2C)nc1C	?	?	12%	?	?	21%
Cc1nn(C(C)C(=O)NCc2cccc(F)c2)c(=O)c2c1sc1ccccc12 (configuration not stated)	.	.	.	.	11µM*	.
Cc1ccc(/C=C/C(=O)NC2CCCCCCC2)o1	?	0%	?	?	24µM*	28%
Cc1nc(-c2cccc(NC(=O)c3ccc(-n4cccn4)cc3)c2)cs1	-7%	.	.	-3%	6.7µM*	-1%
CC(C)Oc1ccc(CNS(=O)(=O)c2ccc(-c3cc(C(F)(F)F)on3)s2)cc1	.	.	.	.	-1%	.
COc1ccccc1CNC(=O)CCc1c(C)nc2cc(-c3ccc(Cl)cc3)nn2c1C	.	.	16%	.	6%	.
O=C(Nc1ccc2c(c1)C(=O)NC2=O)c1ccc(Cl)s1	2%	.	.	4%	-1%	-4%
O=C(COc1ncnc2ccccc12)c1ccc2c(c1)OCCO2	1.1µM*	.	.	?	4.8µM*	1.1µM*
O=C(CSc1nc2[nH]ncc2c(=O)n1-c1ccccc1Br)NCc1ccccc1Cl	-4%	0%	5%	-2%	0%	-8%
O=C(Nc1ccc(Oc2ccsc2C(=O)O)cc1)c1ccccc1F	-1%	.	.	6%	17µM*	18%
COc1ccc(OCC(=O)Nc2cc(-c3nc4ccccc4o3)ccc2Cl)cc1	.	.	14%	.	4%	.
CC/C=C1/OC(=O)c2ccccc21	.	.	6%	.	.	.
CCOC(=O)C1=C(CN2CCN(c3ccc(Cl)cc3)CC2)NC(=O)NC1c1ccc(F)cc1 (configuration not stated)	.	.	.	.	2%	.
CCCCN1CCC(COC(=O)c2cc(Cl)c(N)c3c2OCCO3)CC1	-7%	-4%	-26%	-1%	1%	-1%
COc1ccc(C(=O)NC2CCCc3ccccc32)cc1OC1CCN(C(C)=O)CC1 (configuration not stated)	0%	.	.	-5%	7%	2%
O=C(CNC(=O)c1ccccc1Cl)OCC(=O)N1CCc2ccccc21	9%	-3%	6%	?	13µM*	3%
COc1ccccc1NC(=O)Cn1cnc2c(oc3nc4c(cc32)CCCC4)c1=O	0%	.	.	-1%	-14%	-3%
CC(C)CN(C(=O)COc1ccc([N+](=O)[O-])cc1)c1c(N)n(CC(C)C)c(=O)[nH]c1=O	1%	.	.	1%	4%	-2%
Cc1ccc(CSc2ccc(-c3cccs3)nn2)cc1	2.8µM*	-10%	14µM*	23µM*	2.1µM*	4.5µM*
Cc1cccc(CSc2nc(-c3cccc(C)c3)nc3c2Cc2c(CO)cnc(C)c2O3)c1	.	.	.	.	0%	.
COC(=O)c1ccc(NC(=O)CNc2ccccc2)cc1	?	1%	.	?	24µM*	27%
Cc1cc(C)cc(N2C(=O)CC(c3ccc(C(F)(F)F)cc3)C3=C2COC3=O)c1 (configuration not stated)	.	.	-7%	.	-7%	.
O=C(CCC(=O)c1ccccc1)Nc1ccc(F)c(Cl)c1	.	.	.	.	-4%	.
Cc1cccc(CN2C(=O)c3ccccc3S(=O)(=O)c3ccc(C(=O)N4CCN(c5cc(C)ccc5C)CC4)cc32)c1	.	.	-6%	.	1%	.
COc1ccc(OC)c2sc(N(Cc3cccnc3)C(C)=O)nc12	.	.	.	.	8%	.
SMILES	Rab9 prom act	Luc counter	SMN2 splice enh	ELG1 genotoxic	FLuc modulator	NPC1 prom act
CCCN1CCC(=O)N([C@H](CSc2ccc(C)cc2)c2ccccc2)CC1	?	.	.	11%	15µM*	?
O=C(Nc1cccc(Cl)c1)N1CCSc2ccccc21	.	.	.	.	4%	.
CCOC(=O)c1cc(-c2ccccc2)sc1NC(=O)C(C)(C)C	-6%	-1%	-25%	3%	0%	0%
O=C(Cc1csc2nc(-c3ccc(F)cc3)cn12)NCc1ccccc1	.	.	.	.	4%	.
CCOc1ccccc1C(=O)Nc1cccc(-c2ccc(N3CCOCC3)nn2)c1	4.5µM*	.	.	?	1.5µM*	?
Cc1ccc(-c2nc3ccccn3c2C=O)cc1	3.5µM*	-29%	.	?	21µM*	?
O=C(/C=C/c1ccc(Cl)cc1Cl)Nc1ccncc1	27%	-3%	-4%	?	3.4µM*	29%
CCCCCc1ccc(-c2cn(Cc3cccc(OC)c3)nn2)cc1	0%	.	.	-1%	?	-5%
CCCOc1ccc(-c2nonc2NC(=O)c2oc3ccc(C)cc3c2C)cc1OCCC	.	.	5%	.	-2%	.
COc1ccc(CCNC(=O)c2nn(C)cc2Cl)cc1	19%	4%	11µM*	?	?	20%
COc1ccccc1C(=O)Nc1ccc(-c2nc3ccccc3s2)c(C)c1	.	.	.	.	3.8µM*	.
CCN(CC)C(=O)c1ccc(-c2cccs2)s1	3.5µM*	.	.	?	11µM*	2.5µM*
Cc1ccc(CNC(=O)C2(S(=O)(=O)c3ccc(C)cc3)CC2)cc1	5%	.	.	-7%	5%	-3%
Cc1cc(O)ccc1Nc1nc2ccccc2nc1Nc1ccc(O)cc1C	6%	-3%	3%	8%	17µM*	7%
Cc1nc2cc(NC(=O)NCCCO)ccc2o1	-3%	-3%	.	3%	-2%	2%
O=C(c1ccc2c(=O)n(CCc3ccccc3)c(=O)[nH]c2c1)N1CCN(c2ccc(Cl)cc2)CC1	.	.	-29%	.	-1%	.
Cc1cc(C)c2nc3s/c(=C/c4ccccc4)c(=O)n3c2c1	1.3µM*	-1%	-2%	3%	?	?
COc1cc(NS(=O)(=O)c2ccc(NC(=O)c3ccccc3C(=O)O)cc2)nc(OC)n1	.	.	-8%	.	?	.
O=C(Nc1nc2c(s1)CCc1ccccc1-2)c1cccs1	?	1%	9%	9%	13µM*	?
N#Cc1cccc(-c2cncnc2-n2ccnc2)c1	.	0%	-14%	.	.	.
CCC1=[N+](CC(=O)c2ccc(Br)cc2)CCn2c(C)ccc21	?	.	.	3%	-1%	1.4µM*
COc1cccc(C(=O)Nc2cccc(-c3nnc(-c4ccco4)o3)c2)c1	10%	-3%	-25%	-32%	19µM*	0%
COc1cc(-c2ccno2)ccc1S(=O)(=O)N1CCN(c2ccccc2)CC1	.	.	.	.	0%	.
